# Reference: PubChem BioAssay (NCATS)
# Where “and” joins values, the source holds several entries; their conditions need not be identical. Equal entries are not always repeated. Records with an inconclusive call do not appear. A call without a number means that no potency is given here. Calls of active or inactive are those of the source. Unless noted, calls come from the whole dose curve; as a rule, active = well fitted curve in the direction sought with a large enough effect; inconclusive = small, poorly fitted or top-dose-only effect, or another doubt; inactive = no such curve, though single readings can be large; an effect the other way counts as inactive or inconclusive.
# Key:
# [1] = target: Calcium and integrin-binding protein 1 (Homo sapiens) (UniProt Q99828); assay: Primary qHTS for Identification of Calcium Integrin Binding Protein 1 (CIB1) Competitor (AID 1508620);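 note: GST tagged CIB1 binding a fluorescein labelled alphaIIb integrin peptide tracer; top concentration of the series differs between compounds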
# Chain of Calcium and integrin-binding protein 1 (Homo sapiens) (Q99828 whole entry, looked up): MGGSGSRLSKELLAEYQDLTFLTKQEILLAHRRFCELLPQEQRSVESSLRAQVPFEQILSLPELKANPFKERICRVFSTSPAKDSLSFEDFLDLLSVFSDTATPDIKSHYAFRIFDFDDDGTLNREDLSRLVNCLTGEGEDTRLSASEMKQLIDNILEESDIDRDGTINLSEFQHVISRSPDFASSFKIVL
# How it was run: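 Fluorescence polarization competition: GST-tagged CIB1 (1 uM final) preincubated with compound 15 min at room temperature, then FITC-labelled alphaIIb peptide (100 nM final) added. After 15 min at room temperature, polarization read at Ex 480/Em 540.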
# [2] = Primary qHTS for inhibitors of nuclear receptor binding SET domain protein 2 (NSD2) in an isogenic RCH-ACV NSD2 p.E1099K mutant (9B) (AID 1645876); note: nearly all actives have a fitted effect of over 70% in size; note: potency is the fitted concentration of half-maximal effect
# [3] = Primary qHTS for inhibitors of nuclear receptor binding SET domain protein 2 (NSD2) in an RCH-ACV wild type WT cells (2C) (AID 1645877); note: nearly all actives have a fitted effect of over 70% in size; note: potency is the fitted concentration of half-maximal effect
# [4] = Confirmatory qHTS for small molecule stabilizers of the endoplasmic reticulum resident proteome: Secreted ER Calcium Modulated Protein (SERCaMP) assay (AID 1508628); note: nearly all actives have a fitted effect of over 40% in size
# How it was run: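 GLuc-SERCaMP-expressing SH-SY5Y cells, pretreated 16 h with compound, are challenged with thapsigargin to empty ER calcium stores; after 4 h, coelenterazine is added directly to the medium and luminescence is imaged.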
# [5] = target: Cytochrome P450 2D6 (Homo sapiens) (UniProt P10635); assay: Cytochrome P450 family 2 subfamily D member 6 (CYP2D6) small molecule antagonists: luciferase biochemical (cell-free) qHTS assay (AID 1645840; active = well fitted curve in the direction sought with a large enough effect in the repeat runs; an effect the other way counts as inactive or inconclusive; note: nearly all actives have a fitted effect of over 55% in size; note: potency is the fitted concentration of half-maximal effect)
# Chain of Cytochrome P450 2D6 (Homo sapiens) (P10635 whole entry, looked up): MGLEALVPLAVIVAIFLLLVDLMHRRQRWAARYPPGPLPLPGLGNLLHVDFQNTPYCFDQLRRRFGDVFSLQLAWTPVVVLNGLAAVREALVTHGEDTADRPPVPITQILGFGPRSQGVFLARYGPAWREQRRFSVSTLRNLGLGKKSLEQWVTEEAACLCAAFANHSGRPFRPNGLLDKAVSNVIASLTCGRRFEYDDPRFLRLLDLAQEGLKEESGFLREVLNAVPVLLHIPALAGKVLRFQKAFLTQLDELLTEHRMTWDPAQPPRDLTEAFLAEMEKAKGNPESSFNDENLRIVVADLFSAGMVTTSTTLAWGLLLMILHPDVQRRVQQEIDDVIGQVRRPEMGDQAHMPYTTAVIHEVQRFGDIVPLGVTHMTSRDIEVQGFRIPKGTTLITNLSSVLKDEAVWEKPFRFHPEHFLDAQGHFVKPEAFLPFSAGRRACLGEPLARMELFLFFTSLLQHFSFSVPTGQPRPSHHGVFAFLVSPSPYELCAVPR
# How it was run: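 P450-Glo CYP2D6 system: proluciferin substrate converted by enzyme to luciferin, read by luminescence proportional to activity. Enzyme-substrate mix with compound 10 min at room temperature, then NADPH regeneration 1 h before detection reagent.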
# [6] = Cytotoxicity counterscreen for inhibitors of SARS-CoV-2 cell entry (AID 1645845; calls by dose curve; note: nearly all actives have a fitted effect of over 50% in size); details: outcome: dose series up to 57.1 µM unless noted
# How it was run: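 Counterscreen run in the same HEK293-ACE2 line as the pseudotyped-particle entry assay, without particles. Viability after 48 h at 37 C was read as ATP luminescence, scaled between cell-containing and cell-free wells.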
# [7] = Primary qHTS to identify inhibitors of SARS-CoV-2 cell entry (AID 1645846; calls by dose curve; note: nearly all actives have a fitted effect of over 45% in size; note: potency is the fitted concentration of half-maximal effect); details: activity change, negative = inhibition: at 57.1 µM (top of the series) unless noted
# How it was run: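 Entry measured by luciferase signal 48 h after adding SARS-CoV-2-S pseudotyped MLV particles to HEK293-ACE2 cells preincubated 1 h with compounds. Normalisation: bald particles and spike particles.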
# [8] = Primary qHTS for small molecule stabilizers of the endoplasmic reticulum resident proteome: Secreted ER Calcium Modulated Protein (SERCaMP) assay (AID 1508630)
# How it was run: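 The SH-SY5Y reporter protocol was run at 3 concentrations up to 38.3 uM (primary) or 11 concentrations (follow-up): 16 h compound, 100 nM thapsigargin for 4 h, then extracellular luciferase luminescence.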
# Papain (Carica papaya) = Papain (Carica papaya) (UniProt P00784); assay: Primary qHTS assay for inhibitors of the protease papain (AID 1645873);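 note: papain turnover of Z-FR-AMC read as the AMC fluorescence gain over 10 min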
# Chain of Papain (Carica papaya) (P00784 whole entry, looked up): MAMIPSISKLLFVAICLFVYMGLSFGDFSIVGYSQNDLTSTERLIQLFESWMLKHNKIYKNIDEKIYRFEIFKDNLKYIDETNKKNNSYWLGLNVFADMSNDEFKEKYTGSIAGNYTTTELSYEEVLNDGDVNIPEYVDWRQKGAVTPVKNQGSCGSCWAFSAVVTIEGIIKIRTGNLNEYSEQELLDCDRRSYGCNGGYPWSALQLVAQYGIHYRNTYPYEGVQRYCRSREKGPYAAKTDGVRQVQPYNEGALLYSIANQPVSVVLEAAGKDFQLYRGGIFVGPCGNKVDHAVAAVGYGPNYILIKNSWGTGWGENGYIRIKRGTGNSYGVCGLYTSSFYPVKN
# [9] = Confirmatory qHTS to identify inhibitors of SARS-CoV-2 cell entry (AID 1645844; calls by dose curve; note: potency is the fitted concentration of half-maximal effect; nearly all actives have a fitted effect of over 45% in size); details: SARS-CoV-2 pseudotyped particle cell entry, luciferase
# How it was run: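 HEK293-ACE2, overnight seeding; cpd 1 h, 37C/5% CO2; + SARS-CoV-2-S MLV PP (Wuhan-Hu-1, ΔC19); 48 h; Bright-Glo luminescence. Data normalised to S PP and bald PP wells.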
# [10] = VSVG counterscreen qHTS to identify inhibitors of SARS-CoV-2 cell entry (AID 1645847; calls by dose curve; note: potency is the fitted concentration of half-maximal effect; nearly all actives have a fitted effect of over 65% in size); details: VSV-G pseudotyped particle entry, luciferase
# How it was run: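 Luminescence read after 48 h infection at 37 C with VSV-G-pseudotyped MLV particles, following 1 h compound exposure of Expi293F cells stably expressing human ACE2; scaled between bald particle and VSV-G particle wells.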
# [11] = target: Rap guanine nucleotide exchange factor 3 (Homo sapiens) (UniProt O95398); assay: Confirmatory qHTS for antagonist of cAMP-regulated guanine nucleotide exchange factor 3 (EPAC1) (AID 1645880); note: nearly all actives have a fitted effect of over 55% in size
# Chain of Rap guanine nucleotide exchange factor 3 (Homo sapiens) (O95398 whole entry, looked up): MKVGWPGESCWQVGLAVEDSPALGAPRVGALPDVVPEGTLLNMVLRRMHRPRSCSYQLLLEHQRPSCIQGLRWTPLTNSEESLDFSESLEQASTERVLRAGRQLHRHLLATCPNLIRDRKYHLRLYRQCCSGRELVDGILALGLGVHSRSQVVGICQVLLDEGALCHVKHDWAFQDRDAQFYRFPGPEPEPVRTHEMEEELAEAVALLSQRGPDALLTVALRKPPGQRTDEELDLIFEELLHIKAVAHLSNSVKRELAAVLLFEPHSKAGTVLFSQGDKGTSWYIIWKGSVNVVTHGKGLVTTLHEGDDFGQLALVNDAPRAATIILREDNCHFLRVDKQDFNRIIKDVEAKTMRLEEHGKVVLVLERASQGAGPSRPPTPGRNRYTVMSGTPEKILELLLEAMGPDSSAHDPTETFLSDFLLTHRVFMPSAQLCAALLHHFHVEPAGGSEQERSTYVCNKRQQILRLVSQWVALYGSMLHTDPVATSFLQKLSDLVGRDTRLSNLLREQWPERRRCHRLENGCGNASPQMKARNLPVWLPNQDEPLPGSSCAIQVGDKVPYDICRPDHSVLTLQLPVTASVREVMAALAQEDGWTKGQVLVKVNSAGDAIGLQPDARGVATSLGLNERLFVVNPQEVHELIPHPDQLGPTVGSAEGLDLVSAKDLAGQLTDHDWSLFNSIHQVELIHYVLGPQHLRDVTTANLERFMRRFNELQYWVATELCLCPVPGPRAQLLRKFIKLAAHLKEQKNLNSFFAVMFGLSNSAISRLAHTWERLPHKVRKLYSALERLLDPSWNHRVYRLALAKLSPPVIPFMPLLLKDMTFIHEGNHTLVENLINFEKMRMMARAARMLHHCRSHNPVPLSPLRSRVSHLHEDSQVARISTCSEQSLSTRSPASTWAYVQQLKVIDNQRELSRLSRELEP
# How it was run: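 Released BODIPY-GDP fluoresces less than Rap1-bound BODIPY-GDP; the signal is followed at 480/540 nm at 5-min intervals over 30 min, after 5 min at room temperature. Reactions contain 100 nM EPAC1, 250 nM RAP1B-BODIPY-GDP and 50 uM GDP; results are normalized to ATA and DMSO.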
# [12] = target: Rap guanine nucleotide exchange factor 3 (Homo sapiens) (UniProt O95398); assay: Confirmatory qHTS for agonist of cAMP-regulated guanine nucleotide exchange factor 3 (EPAC1) (AID 1645881); note: nearly all actives have a fitted effect of over 75% in size; note: potency is the fitted concentration of half-maximal effect
structure (smiles),measurement,setting,value
C[C@@H]1C(=O)O[C@H]2[C@H](O)[C@@]34[C@@H]5OC(=O)[C@@]3(O[C@@H]3OC(=O)[C@@H](O)[C@@]34[C@H](C(C)(C)C)[C@H]5O)[C@@]12O,Potency,[1],inactive
same,Potency,[2],inactive
same,Potency,[3],inactive
COC1C(O)C(C)OC(OC2C(CO)O[C@@H](O[C@@H]3CC4CCC5C(CC[C@]6(C)[C@@H](C7=CC(=O)OC7)CC[C@]56O)[C@@]4(C)[C@H](O)C3)C(O)C2O)C1O (some centres not stated),Potency,[1],inactive
same,Potency,[2],0.43 µM (active)
same,Potency,[3],0.483 µM (active)
COC1CC(OC2CCC3(C)C(CCC4C3CCC3(C)C(C5=CC(=O)OC5)C(OC(C)=O)CC43O)C2)OC(C)C1OC1OC(CO)C(O)C(O)C1O (configuration not stated),Potency,[1],inactive
same,Potency,[2],0.483 µM (active)
same,Potency,[3],1.21 µM (active)
COc1ccc2c(c1)[C@@]13CCCC[C@H]1[C@@H](C2)NCC3,Potency,[4],inactive
CC(=O)OC12C(O)C(C)C3(O)C4C=C(C)C(=O)C4CC(CO)=CC3C1C2(C)C (configuration not stated),Potency,[1],inactive
same,Potency,[2],inactive
same,Potency,[3],inactive
COC1CC(O[C@H]2CC[C@@]3(C)C(=CCC4C3C(O)[C@@H](O)[C@]3(C)[C@@H](C(C)=O)CC[C@]43O)C2)OC(C)C1OC1CC(OC)C(OC2OC(C)C(O)C(O)C2O)C(C)O1 (some centres not stated),Potency,[1],inactive
same,"activity change, negative = viability loss",[2],-2.91% [at 9.23 µM] (inactive)
same,"activity change, negative = cell killing",[3],-4.48% [at 9.23 µM] (inactive)
C[C@@]12C[C@@H](c3ccoc3)OC(=O)C1CC[C@]1(C)[C@H]2[C@H]2C=C[C@]1(O)C(=O)O2 (some centres not stated),Potency,[1],inactive
same,Potency,[2],inactive
same,Potency,[3],inactive
CN1CCCC1CCOC(c1cc2nccc(C(=O)O)c2[nH]1)c1ccccc1Cl (configuration not stated),Potency,[1],inactive
same,Potency,[2],inactive
same,Potency,[3],inactive
CC1=C2C(=O)C3[C@@H](CC=C4C[C@@H](O)CC[C@@]43C)[C@@H]2CC[C@]12O[C@@H]1C[C@H](C)CN[C@H]1[C@H]2C (some centres not stated),Potency,[1],inactive
same,Potency,[2],inactive
same,Potency,[3],inactive
CCNC(C)Cc1cccc(C(F)(F)F)c1 (configuration not stated),Potency,[5],3.79 µM (active)
C[C@]12CCC(=O)C=C1C=C[C@@H]1[C@@H]2CC[C@@]2(C)[C@H]1CC[C@@]2(O)CCC(=O)O,outcome,[6],inactive
C=CC[C@]1(O)CC[C@H]2[C@@H]3CCC4=CCCC[C@@H]4[C@H]3CC[C@@]21C,outcome,[6],inactive
NCC(O)c1cccc(O)c1 (configuration not stated),Potency,[5],inactive
same,outcome,[6],inactive
same,"activity change, negative = inhibition",[7],-19.3%
CCCC(C)C1(CC)C(=O)NC(=O)NC1=O (configuration not stated),Potency,[5],inactive
C#CC(C)(O)CC (configuration not stated),Potency,[5],inactive
CCOc1ccc2c3c1O[C@H]1[C@@H](O)C=C[C@H]4[C@@H](C2)N(C)CC[C@@]341,outcome,[6],inactive
CCCCNCC(O)c1ccc(O)cc1 (configuration not stated),Potency,[5],9.52 µM (active)
same,outcome,[6],inactive
same,Potency,[7],inactive
CCCn1c(=O)c2[nH]c(C3CCCC3)nc2n(CCCOC(=O)c2ccc(S(=O)(=O)F)cc2)c1=O,outcome,[8],inactive
same,Potency,Papain (Carica papaya),inactive
O=C1C2CC=CCC2C(=O)N1SC(Cl)(Cl)Cl (configuration not stated),Potency,[9],15.2 µM (active)
same,Potency,[10],15.2 µM (active)
CC(N)Cc1ccc(O)cc1 (configuration not stated),outcome,[6],inactive
O=C(C[C@@H]1NCCC[C@H]1O)Cn1cnc2cc(Br)c(Cl)cc2c1=O,outcome,[6],inactive
Ic1ccccc1CNC1C2CCN(CC2)C1C(c1ccccc1)c1ccccc1 (configuration not stated),outcome,[8],inactive
same,Potency,Papain (Carica papaya),inactive
CN(N=O)c1cc(O)ccc1O,outcome,[8],inactive
same,Potency,Papain (Carica papaya),inactive
CCCC(=O)OC(C(Cl)(Cl)Cl)P(=O)(OC)OC (configuration not stated),outcome,[6],inactive [at 114 µM]
CCNCC(O)c1cccc(O)c1 (configuration not stated),Potency,[5],inactive
same,outcome,[6],inactive
same,"activity change, negative = inhibition",[7],-13.6%
O=[N+]([O-])c1cc(I)c(O)c(I)c1,Potency,[5],inactive
same,outcome,[6],inactive
C[C@@H](CO)NC(=O)[C@@H]1C=C2c3cccc4[nH]cc(c34)C[C@H]2N(C)C1,outcome,[6],inactive
ClC1C(Cl)C(Cl)C(Cl)C(Cl)C1Cl (configuration not stated),Potency,[5],inactive
same,outcome,[6],inactive
same,Potency,[7],inactive
COCC(C)N(C(=O)CCl)c1c(C)csc1C (configuration not stated),Potency,[5],inactive
O=[N+]([O-])C(Br)(CO)CO,Potency,[5],inactive
same,outcome,[6],inactive
same,Potency,[7],inactive
C[C@@H]1O[C@@H](O[C@H]2C[C@@H](O)[C@]3(CO)[C@@H]4C(CC[C@]3(O)C2)[C@@]2(O)CC[C@H]([C@@H]3COC(=O)C3)[C@@]2(C)C[C@H]4O)[C@H](O)[C@H](O)[C@H]1O (some centres not stated),outcome,[8],inactive
same,Potency,Papain (Carica papaya),inactive
CN(N=O)c1ccc(O)c(O)c1,outcome,[8],inactive
FC(F)OC(F)(F)C(F)Cl (configuration not stated),outcome,[6],inactive
CCCCCCCCOC(=O)c1ccccc1C(=O)OCCCCCCCC,Potency,[5],inactive
CC[C@H](C)[C@H]1O[C@]2(C=C[C@@H]1C)C[C@@H]1C[C@@H](C/C=C(\C)[C@@H](O[C@H]3C[C@H](OC)[C@@H](O[C@H]4C[C@H](OC)[C@@H](O)[C@H](C)O4)[C@H](C)O3)[C@@H](C)/C=C/C=C3\CO[C@@H]4[C@H](O)C(C)=C[C@@H](C(=O)O1)[C@]34O)O2,Potency,[9],21.5 µM (active)
same,Potency,[7],10 µM (active)
same,Potency,[10],12.1 µM (active)
Cc1cccc(C(C)c2cnc[nH]2)c1C (configuration not stated),outcome,[8],inactive
O=C1OC2(c3cc(Br)c(O)cc3Oc3c2cc(Br)c(O)[c]3[Hg])c2ccccc21 (configuration not stated),outcome,[8],inactive
same,Potency,[7],10 µM (active)
same,"activity, negative = inhibition",[11],245% [at 22 µM] (inactive)
same,Potency,[12],4.75 µM (active)
O=C(NC(=O)c1c(F)cccc1F)Nc1ccc(Cl)c(Oc2ncc(C(F)(F)F)cc2Cl)c1,Potency,[5],1.51 µM (active)
CCN(CC)C(=O)N[C@H]1C[C@@H]2c3cccc4[nH]cc(c34)C[C@H]2N(C)C1,outcome,[6],inactive
CCC1(CC)C(=O)NC(=O)N(C)C1=O,outcome,[6],inactive
CC(C)(O)[C@@H]1[C@H]2OC(=O)[C@@H]1[C@]1(O)C[C@H]3O[C@]34C(=O)O[C@H]2[C@]14C,outcome,[6],inactive
CCOC(=O)c1ccccc1C(=O)OCC,Potency,[5],inactive
same,outcome,[6],inactive
same,Potency,[7],inactive
CC1CCC(C(C)C)C(OC(=O)c2ccccc2N)C1 (configuration not stated),Potency,[5],inactive
same,outcome,[6],inactive
same,"activity change, negative = inhibition",[7],-3.33%
CCC(=O)O[C@@](Cc1ccccc1)(c1ccccc1)[C@@H](C)CN(C)C,outcome,[6],inactive
CCNC(=O)[C@H]1O[C@@H](n2cnc3c(N)ncnc32)[C@H](O)[C@@H]1O,outcome,[8],inactive
same,Potency,Papain (Carica papaya),inactive
CCCN(CCC)[C@@H]1CCc2cccc(O)c2C1,outcome,[8],inactive
same,Potency,Papain (Carica papaya),inactive
COc1ccc2c(c1)/C(=C/c1cnc[nH]1)C(=O)N2,outcome,[8],inactive
same,Potency,[2],13 µM (active)
same,Potency,[3],18.4 µM (active)
C/C(=C\c1csc(C)n1)[C@@H]1C[C@@H]2O[C@]2(C)CCC[C@H](C)[C@H](O)[C@@H](C)C(=O)C(C)(C)[C@@H](O)CC(=O)O1,outcome,[6],inactive
same,"activity change, negative = inhibition",[7],-75.8% and -81.1%
same,Potency,[10],0.0341 µM (active)
same,Potency,[2],0.0066 µM (active)
same,Potency,[3],0.0059 µM (active)
O=S(=O)(O)c1cc(O)ccc1O,outcome,[6],inactive
same,"activity change, negative = inhibition",[7],-12.6%
O=C1/C(=C/c2ccccc2)C[C@@]2(O)[C@H]3Cc4ccc(O)c5c4[C@@]2(CCN3CC2CC2)[C@H]1O5,Potency,Papain (Carica papaya),inactive
CCC(C)(OC(C)=O)C(=O)O[C@H]1[C@H](OC(C)=O)C[C@@H]2[C@@](C)([C@@H]3C[C@H]4C=CO[C@H]4O3)[C@H](C)C[C@H](OC(C)=O)[C@@]2(COC(C)=O)[C@@]12CO2 (some centres not stated),Potency,[2],inactive
same,Potency,[3],inactive
O=[N+]([O-])c1ccccc1,outcome,[6],inactive
same,"activity change, negative = inhibition",[7],-19.1%
O=c1[nH]cc(N(CCCl)CCCl)c(=O)[nH]1,outcome,[6],inactive
same,"activity change, negative = inhibition",[7],-21% [at 114 µM]
same,outcome,[11],inactive
same,Potency,[12],inactive
O=C1CN=C(c2ccccc2)c2cc(Cl)ccc2N1CC1CC1,outcome,[11],inactive
same,Potency,[12],inactive
O=C(NCNC(=O)NC1C(=O)NC(=O)N1CO)NC1C(=O)NC(=O)N1CO (configuration not stated),outcome,[6],inactive
same,Potency,[7],inactive
